Laboratory results reported in PMC5540273 (PLoS ONE, 2017).

System: T1, AMPK-alpha2
T1 construct: gene PRKAA2
Conditions: concentration: 1 μM,replicates: in singlicate; n = 1
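Note: KINOMEscan kinase panel screen.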

Structure (SMILES)	%Inh [%]
OCCn1cc(-c2cnc3nnn(Cc4ccc5ncccc5c4)c3n2)cn1	0
CCN1CCN(CCCC(=O)Nc2n[nH]c3nc(-c4ccc(O)cc4)c(Br)cc23)CC1 [SB-731579]	0
C[C@@H]1CNc2c(sc3ccc4nc(-c5ccncc5)ccc4c23)C(=O)N1	0
COc1cccc(CNC(=O)NC2CCN(c3ccnc(Nc4cc(OC)c(OC)c(OC)c4)n3)C2)c1 (stereo not shown) [GSK1379765]	2
CCn1c(-c2nonc2N)nc2cncc(CNC3CCNCC3)c21.Cl [SB-747651]	0
O=C(NCC1CC1)c1ccc(-c2cc(C(=O)NC3CC3)ccc2F)cc1 [GW810445]	0
COc1cccc(OC)c1C(=O)Nc1cccc(-c2nn3ccccc3c2-c2ccnc(Nc3cccc(F)c3)n2)c1 [GSK361065]	4
Cn1cc(-c2cccc3c(N)c(C(N)=O)nnc23)cn1	49
CC(C)S(=O)(=O)N1CCN(Cc2ccc3c(c2)nc(NC(=O)c2ccsc2)n3C[C@H](O)c2ccccc2)CC1 [GW635815]	2
Cc1ccc(CC(=O)N2CCc3cc(-c4cn(C)c5ncnc(N)c45)ccc32)cc1 [GSK2634758]	29
CCn1c(-c2nonc2N)nc2cncc(Br)c21 [SB-738004]	0
O=C(Nc1ccccc1)c1cccc(Oc2ccc3nccn3n2)c1	7
COC(=O)Nc1nc2cc(Oc3ccc(NC(=O)Nc4cc(C(F)(F)F)ccc4Cl)cc3)ccc2[nH]1.Cl [GW697465]	0
O=C1NCCc2[nH]c(-c3ccncc3)cc21	0
CNC(=O)c1ccccc1Nc1nc(Nc2cccc(CS(C)(=O)=O)c2)ncc1C.O=CO [GSK1520489]	97.9
O=C(Nc1cccc(Oc2ccc3nccn3n2)c1)Nc1cccc(C(F)(F)F)c1	0
COc1ccc(Nc2nccc(N3CCC(NC(=O)c4cccc(C#N)c4)C3)n2)cc1 (stereo not shown) [GSK1379730]	0
COc1cc2nccc(Nc3ccc(Oc4ccccc4)cc3)c2cc1OC.Cl [GI261656]	0
C[C@@H](Oc1cc(-n2cnc3ccc(-c4ccncc4)cc32)sc1C(N)=O)c1ccccc1Cl [GSK483724]	12

Structure (SMILES)	%Inh [%]
CC(=O)Nc1ccc(-c2cc3ncnc(SCC(=O)O)c3s2)cc1	0
NC(=O)c1ccc(-c2cc3ncnc(SCC(=O)O)c3s2)cc1	0
COc1cc(Nc2nccc(N3CCC(NC(=O)c4cccc(C#N)c4)C3)n2)cc(OC)c1OC (stereo not shown) [GSK1379751]	0
Cn1ccc2ncnc(Oc3ccc(NC(=O)Nc4cc(C(C)(C)C)on4)c(Cl)c3)c21	21
Cn1ccc2ncnc(Oc3ccc(NC(=O)Nc4cccc(C(F)(F)F)c4)c(F)c3)c21	0
CC(=O)Nc1nc2cnc(Nc3cc(NC(=O)c4cccc(CC(C)(C)C#N)c4)ccc3C)nc2s1	7
c1ccc(Oc2ccc(Nc3ccnc4ccc(-c5ccccn5)cc34)cc2)cc1 [GW407034]	0
COC(=O)c1cccc(NC(=O)NC2CCN(c3ccnc(Nc4cc(OC)c(OC)c(OC)c4)n3)C2)c1 (stereo not shown) [GSK1379767]	9
Cc1cccc(-c2nc(Nc3ccncc3)c3sccc3n2)n1 [GW869641]	27
CC(=O)c1c(-c2ccncc2)[nH]c(-c2ccncc2)c1C [GW493036]	0
Cc1nnc(-c2ccc3occ(-c4ccc(S(C)=O)cc4)c3n2)o1 (stereo not shown)	0
Cc1ccc2c(-c3ccnc(Nc4ccc(C(F)(F)F)cc4)n3)cnn2n1 [GW819776]	8
Cn1ccc2ncnc(Oc3ccc(NC(=O)Nc4cncc(C(F)(F)F)c4)c(Cl)c3)c21	0
Cl.Nc1n[nH]c2cc(-c3ccccn3)ccc12 [GSK2189892]	1
C[C@@H](Oc1cc(-n2cnc3cc(-c4cnn(C)c4)ccc32)sc1C(N)=O)c1ccccc1Cl [GSK580432]	27
CN1CCN(CCCNc2nccc(-c3c(-c4ccc(F)cc4)nn4cc(C(N)=O)ccc34)n2)CC1 [GW622475]	11
O=C(Nc1n[nH]c2cc(-c3ccco3)ccc12)C1CC1 [SB-737447]	0
NC(=O)Nc1sc(-c2ccc(F)cc2)cc1C(N)=O [GW789449]	15
